Source: PMC7862700, “An all-to-all approach to the identification of sequence-specific readers for epigenetic DNA modifications on cytosine”

How the values were obtained:
Experiment in all cases: DAPPL (digital affinity profiling via proximity ligation, sequencing); 10 mM Tris-HCl pH 7.5, 50 mM NaCl, 1 mM DTT, 4% glycerol, room temperature, 30 min; GST-TFs on glutathione beads, 16-mer random dsDNA library, 0.1% formaldehyde crosslink after washing; high values mean tight binding
[1] = biological target: T1, FLI1 (Homo sapiens, UniProt Q01543 1-452); details: protein: recombinant; tags: N-terminal GST; dsDNA, one strand shown
T1 sequence: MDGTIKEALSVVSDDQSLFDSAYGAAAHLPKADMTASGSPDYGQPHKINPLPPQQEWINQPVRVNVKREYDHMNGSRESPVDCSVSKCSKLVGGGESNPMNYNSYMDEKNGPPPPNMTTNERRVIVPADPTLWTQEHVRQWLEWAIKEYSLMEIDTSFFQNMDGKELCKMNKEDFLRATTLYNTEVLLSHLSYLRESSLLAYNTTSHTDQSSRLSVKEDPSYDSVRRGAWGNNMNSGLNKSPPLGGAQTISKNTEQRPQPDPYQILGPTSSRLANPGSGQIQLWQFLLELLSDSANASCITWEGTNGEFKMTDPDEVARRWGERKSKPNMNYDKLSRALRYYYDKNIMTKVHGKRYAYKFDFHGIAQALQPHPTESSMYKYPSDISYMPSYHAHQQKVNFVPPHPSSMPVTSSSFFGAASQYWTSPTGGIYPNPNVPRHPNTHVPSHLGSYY
Outline: (§1)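 Binding signal is each hexamer's read frequency for a factor divided by its frequency in the tag-only sample. The factors were GST-fused human transcription factors from yeast, captured on glutathione beads, DNA-barcoded and pooled with that sample. Pools were incubated with 200 nmole of a random double-stranded 16-mer DNA library in Tris/NaCl/DTT/glycerol buffer at room temperature for 30 min, then washed, crosslinked with 0.1% formaldehyde, proximity-ligated with BsaI/T4 ligase (1 h, 37 °C), PCR-amplified and sequenced on an Illumina NextSeq500.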

[2] = biological target: T2, GABPA (Homo sapiens, UniProt Q06546 1-454); details: protein: recombinant; tags: N-terminal GST; dsDNA, one strand shown
T2 sequence: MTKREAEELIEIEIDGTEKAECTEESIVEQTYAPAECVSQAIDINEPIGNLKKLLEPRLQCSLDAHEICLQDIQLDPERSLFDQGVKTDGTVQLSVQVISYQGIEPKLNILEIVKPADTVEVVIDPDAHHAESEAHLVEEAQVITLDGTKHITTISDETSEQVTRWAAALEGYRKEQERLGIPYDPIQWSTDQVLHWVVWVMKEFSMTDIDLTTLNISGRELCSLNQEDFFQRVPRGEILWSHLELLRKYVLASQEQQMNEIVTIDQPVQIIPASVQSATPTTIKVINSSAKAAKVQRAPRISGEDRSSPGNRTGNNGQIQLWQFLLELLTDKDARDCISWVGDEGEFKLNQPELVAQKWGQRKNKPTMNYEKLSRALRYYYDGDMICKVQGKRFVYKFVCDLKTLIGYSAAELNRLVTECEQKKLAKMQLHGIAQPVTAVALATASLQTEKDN
Outline: as §1

[3] = biological target: T3, EHF (Homo sapiens, UniProt Q9NZC4 1-300); details: protein: recombinant; tags: N-terminal GST; dsDNA, one strand shown
T3 sequence: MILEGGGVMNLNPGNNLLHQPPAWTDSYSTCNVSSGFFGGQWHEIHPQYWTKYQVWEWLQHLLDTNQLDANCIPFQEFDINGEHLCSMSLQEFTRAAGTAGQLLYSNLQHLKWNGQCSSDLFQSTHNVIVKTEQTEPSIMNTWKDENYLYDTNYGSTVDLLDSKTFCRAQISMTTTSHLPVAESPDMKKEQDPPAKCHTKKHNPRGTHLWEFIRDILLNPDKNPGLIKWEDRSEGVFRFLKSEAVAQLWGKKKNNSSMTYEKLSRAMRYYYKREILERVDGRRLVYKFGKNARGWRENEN
Outline: as §1

[4] = biological target: HSF1 (Homo sapiens, UniProt Q00613 1-529); details: protein: recombinant; tags: N-terminal GST; chain copies: 3; dsDNA, one strand shown
Sequence of HSF1 (Q00613 whole entry): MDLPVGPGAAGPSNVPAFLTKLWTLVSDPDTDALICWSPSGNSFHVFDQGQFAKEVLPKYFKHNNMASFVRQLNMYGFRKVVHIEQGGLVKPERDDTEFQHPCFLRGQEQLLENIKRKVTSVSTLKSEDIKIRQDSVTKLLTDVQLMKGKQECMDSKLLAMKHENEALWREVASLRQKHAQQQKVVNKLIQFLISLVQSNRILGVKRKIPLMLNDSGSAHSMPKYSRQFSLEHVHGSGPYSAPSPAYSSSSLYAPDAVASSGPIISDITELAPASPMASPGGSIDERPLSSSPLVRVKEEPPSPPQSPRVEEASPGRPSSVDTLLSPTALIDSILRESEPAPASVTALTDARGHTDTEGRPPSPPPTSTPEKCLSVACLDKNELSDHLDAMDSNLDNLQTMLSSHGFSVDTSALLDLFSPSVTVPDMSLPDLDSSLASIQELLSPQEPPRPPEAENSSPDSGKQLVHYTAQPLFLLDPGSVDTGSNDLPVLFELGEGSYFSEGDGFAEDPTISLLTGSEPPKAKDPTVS
Outline: as §1

[5] = biological target: T4, ETV2 (Homo sapiens, UniProt O00321 1-342); details: protein: recombinant; tags: N-terminal GST; dsDNA, one strand shown
T4 sequence: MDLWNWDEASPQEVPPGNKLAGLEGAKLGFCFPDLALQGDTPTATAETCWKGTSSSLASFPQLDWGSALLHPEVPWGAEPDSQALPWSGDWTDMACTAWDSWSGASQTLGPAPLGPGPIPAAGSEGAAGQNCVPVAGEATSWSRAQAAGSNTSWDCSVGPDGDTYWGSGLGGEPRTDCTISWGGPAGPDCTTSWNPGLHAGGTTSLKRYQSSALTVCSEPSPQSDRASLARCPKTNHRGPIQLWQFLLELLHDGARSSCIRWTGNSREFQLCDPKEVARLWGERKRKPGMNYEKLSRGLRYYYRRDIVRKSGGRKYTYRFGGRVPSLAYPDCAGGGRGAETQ
Outline: as §1

[6] = biological target: T5, ELF3 (Homo sapiens, UniProt P78545 1-371); details: protein: recombinant; tags: N-terminal GST; dsDNA, one strand shown
T5 sequence: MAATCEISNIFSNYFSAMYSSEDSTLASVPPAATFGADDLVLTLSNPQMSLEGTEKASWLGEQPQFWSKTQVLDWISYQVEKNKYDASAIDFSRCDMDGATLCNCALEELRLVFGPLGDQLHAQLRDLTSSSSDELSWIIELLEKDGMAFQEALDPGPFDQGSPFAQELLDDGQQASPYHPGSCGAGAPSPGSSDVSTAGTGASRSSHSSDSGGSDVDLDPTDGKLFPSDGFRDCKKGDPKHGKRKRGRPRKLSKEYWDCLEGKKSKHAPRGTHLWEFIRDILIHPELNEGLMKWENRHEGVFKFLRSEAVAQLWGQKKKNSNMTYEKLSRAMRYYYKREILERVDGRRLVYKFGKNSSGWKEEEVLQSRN
Outline: as §1

[7] = biological target: CRX (Homo sapiens, UniProt O43186 1-299); details: protein: recombinant; tags: N-terminal GST; dsDNA, one strand shown
Sequence of CRX (O43186 whole entry): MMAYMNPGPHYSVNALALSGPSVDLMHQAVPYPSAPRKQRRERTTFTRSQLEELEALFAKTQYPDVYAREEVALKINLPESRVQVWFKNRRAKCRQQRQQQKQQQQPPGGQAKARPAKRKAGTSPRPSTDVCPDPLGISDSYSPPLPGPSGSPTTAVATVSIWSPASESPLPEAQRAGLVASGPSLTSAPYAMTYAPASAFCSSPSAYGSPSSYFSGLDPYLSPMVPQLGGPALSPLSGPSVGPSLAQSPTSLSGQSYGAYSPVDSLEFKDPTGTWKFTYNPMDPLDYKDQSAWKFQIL
Outline: as §1

[8] = biological target: T6, ETV7 (Homo sapiens, UniProt Q9Y603 1-341); details: protein: recombinant; tags: N-terminal GST; dsDNA, one strand shown
T6 sequence: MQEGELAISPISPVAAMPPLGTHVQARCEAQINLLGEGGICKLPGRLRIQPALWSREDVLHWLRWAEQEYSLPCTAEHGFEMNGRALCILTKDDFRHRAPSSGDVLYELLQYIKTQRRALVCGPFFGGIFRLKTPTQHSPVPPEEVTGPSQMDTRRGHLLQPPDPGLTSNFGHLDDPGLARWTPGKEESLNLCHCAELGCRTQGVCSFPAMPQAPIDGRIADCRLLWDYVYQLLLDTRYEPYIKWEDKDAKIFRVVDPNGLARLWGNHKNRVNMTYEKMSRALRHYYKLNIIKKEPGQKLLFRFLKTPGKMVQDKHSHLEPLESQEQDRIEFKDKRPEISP
Outline: as §1

[9] = biological target: ETV6 (Homo sapiens, UniProt P41212 1-452); details: protein: recombinant; tags: N-terminal GST; dsDNA, one strand shown
Sequence of ETV6 (P41212 whole entry): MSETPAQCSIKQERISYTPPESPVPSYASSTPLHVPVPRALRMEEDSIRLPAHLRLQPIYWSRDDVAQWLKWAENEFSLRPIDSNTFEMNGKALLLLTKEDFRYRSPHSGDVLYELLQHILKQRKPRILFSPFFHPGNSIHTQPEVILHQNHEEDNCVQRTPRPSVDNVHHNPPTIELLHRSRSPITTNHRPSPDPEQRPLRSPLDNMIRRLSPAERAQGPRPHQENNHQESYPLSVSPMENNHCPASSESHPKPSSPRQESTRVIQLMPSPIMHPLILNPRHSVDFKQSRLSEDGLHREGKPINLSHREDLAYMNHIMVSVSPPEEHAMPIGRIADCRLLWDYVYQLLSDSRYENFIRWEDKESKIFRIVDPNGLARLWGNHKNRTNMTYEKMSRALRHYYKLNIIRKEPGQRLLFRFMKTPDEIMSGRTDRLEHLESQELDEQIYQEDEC
Outline: as §1

[10] = biological target: T7, ELK1 (Homo sapiens, UniProt P19419 1-428); details: protein: recombinant; tags: N-terminal GST; dsDNA, one strand shown
T7 sequence: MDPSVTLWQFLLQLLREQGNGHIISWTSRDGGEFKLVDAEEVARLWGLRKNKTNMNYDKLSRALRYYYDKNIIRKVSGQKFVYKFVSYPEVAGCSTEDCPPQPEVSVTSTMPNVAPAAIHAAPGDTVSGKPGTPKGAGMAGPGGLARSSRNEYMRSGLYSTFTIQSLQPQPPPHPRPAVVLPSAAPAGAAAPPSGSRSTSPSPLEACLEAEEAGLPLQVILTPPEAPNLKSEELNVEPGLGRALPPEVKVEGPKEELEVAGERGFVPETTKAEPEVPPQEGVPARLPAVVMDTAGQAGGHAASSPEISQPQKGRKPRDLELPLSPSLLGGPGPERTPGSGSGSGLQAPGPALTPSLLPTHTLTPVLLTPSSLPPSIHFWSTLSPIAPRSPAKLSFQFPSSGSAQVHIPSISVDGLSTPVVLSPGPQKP
Outline: as §1

[11] = biological target: ELF4 (Homo sapiens, UniProt Q99607 1-663); details: protein: recombinant; tags: N-terminal GST; dsDNA, one strand shown
Sequence of ELF4 (Q99607 whole entry): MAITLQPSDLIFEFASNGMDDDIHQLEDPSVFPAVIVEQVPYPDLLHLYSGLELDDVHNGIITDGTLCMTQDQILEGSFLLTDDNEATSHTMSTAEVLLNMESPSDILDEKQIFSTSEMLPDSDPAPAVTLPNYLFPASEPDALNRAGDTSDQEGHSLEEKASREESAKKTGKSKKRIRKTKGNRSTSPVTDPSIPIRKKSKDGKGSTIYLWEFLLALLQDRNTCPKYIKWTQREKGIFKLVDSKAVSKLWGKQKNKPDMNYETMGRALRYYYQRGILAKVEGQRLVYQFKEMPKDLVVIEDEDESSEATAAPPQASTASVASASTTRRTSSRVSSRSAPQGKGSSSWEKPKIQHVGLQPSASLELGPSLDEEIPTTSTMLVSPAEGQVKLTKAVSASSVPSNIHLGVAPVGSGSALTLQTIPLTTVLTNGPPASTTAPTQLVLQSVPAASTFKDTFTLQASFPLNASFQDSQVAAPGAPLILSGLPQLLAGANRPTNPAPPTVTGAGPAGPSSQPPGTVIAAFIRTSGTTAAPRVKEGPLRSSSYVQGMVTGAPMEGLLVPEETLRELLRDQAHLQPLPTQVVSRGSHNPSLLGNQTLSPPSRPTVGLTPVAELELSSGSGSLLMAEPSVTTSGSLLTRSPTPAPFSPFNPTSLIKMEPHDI
Outline: as §1

[12] = biological target: T8, ERF (Homo sapiens, UniProt P50548 1-548); details: protein: recombinant; tags: N-terminal GST; dsDNA, one strand shown
T8 sequence: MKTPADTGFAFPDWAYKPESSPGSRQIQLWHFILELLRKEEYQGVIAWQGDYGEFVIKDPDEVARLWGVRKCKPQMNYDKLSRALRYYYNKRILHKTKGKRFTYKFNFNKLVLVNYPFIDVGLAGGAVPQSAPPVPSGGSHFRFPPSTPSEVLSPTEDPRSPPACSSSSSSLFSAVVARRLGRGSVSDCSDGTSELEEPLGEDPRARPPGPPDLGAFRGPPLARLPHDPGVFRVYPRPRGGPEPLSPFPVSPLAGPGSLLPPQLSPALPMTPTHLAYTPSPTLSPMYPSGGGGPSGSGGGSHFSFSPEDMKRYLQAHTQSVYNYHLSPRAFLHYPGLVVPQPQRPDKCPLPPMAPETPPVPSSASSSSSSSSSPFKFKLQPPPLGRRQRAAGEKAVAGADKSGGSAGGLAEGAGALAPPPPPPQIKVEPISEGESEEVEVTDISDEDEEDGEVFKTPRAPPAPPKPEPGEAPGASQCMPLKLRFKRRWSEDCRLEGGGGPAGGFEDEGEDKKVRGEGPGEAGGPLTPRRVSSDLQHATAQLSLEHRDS
Outline: as §1

[13] = biological target: T9, ETV3 (Homo sapiens, UniProt P41162-2 1-143); details: protein: recombinant; tags: N-terminal GST; dsDNA, one strand shown
T9 sequence: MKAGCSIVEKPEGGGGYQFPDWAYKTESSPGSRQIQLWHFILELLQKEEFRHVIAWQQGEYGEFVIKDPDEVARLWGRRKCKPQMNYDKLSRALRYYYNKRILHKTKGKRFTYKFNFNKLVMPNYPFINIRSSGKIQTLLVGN
Outline: as §1

[14] = biological target: ELF1 (Homo sapiens, UniProt P32519 1-619); details: protein: recombinant; tags: N-terminal GST; dsDNA, one strand shown
Sequence of ELF1 (P32519 whole entry): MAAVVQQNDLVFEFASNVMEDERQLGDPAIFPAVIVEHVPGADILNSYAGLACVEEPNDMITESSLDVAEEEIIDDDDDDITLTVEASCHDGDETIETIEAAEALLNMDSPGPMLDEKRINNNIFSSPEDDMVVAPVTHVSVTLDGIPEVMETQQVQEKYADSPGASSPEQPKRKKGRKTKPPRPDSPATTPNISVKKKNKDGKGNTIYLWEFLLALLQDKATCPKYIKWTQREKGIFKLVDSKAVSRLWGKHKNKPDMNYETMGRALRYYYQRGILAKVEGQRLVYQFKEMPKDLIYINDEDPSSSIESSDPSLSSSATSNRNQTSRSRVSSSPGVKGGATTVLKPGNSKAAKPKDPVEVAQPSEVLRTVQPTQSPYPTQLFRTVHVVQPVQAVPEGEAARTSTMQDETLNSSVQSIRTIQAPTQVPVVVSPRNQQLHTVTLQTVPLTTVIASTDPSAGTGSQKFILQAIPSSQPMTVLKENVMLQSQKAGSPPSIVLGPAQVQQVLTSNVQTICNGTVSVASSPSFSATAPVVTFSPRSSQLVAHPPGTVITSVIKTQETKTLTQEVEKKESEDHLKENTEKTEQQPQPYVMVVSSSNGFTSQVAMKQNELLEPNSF
Outline: as §1

[15] = biological target: T10, SPIC (Homo sapiens, UniProt Q8N5J4 1-248); details: protein: recombinant; tags: N-terminal GST; dsDNA, one strand shown
T10 sequence: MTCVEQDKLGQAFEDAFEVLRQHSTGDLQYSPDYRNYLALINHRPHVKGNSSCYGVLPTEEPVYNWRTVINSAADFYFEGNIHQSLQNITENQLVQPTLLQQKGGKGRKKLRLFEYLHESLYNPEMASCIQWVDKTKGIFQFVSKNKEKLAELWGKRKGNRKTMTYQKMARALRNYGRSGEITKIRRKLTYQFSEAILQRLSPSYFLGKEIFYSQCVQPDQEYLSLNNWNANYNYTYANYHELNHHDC
Outline: as §1

[16] = biological target: T11, ELK4 (Homo sapiens, UniProt P28324-2 1-405); details: protein: recombinant; tags: N-terminal GST; dsDNA, one strand shown
T11 sequence: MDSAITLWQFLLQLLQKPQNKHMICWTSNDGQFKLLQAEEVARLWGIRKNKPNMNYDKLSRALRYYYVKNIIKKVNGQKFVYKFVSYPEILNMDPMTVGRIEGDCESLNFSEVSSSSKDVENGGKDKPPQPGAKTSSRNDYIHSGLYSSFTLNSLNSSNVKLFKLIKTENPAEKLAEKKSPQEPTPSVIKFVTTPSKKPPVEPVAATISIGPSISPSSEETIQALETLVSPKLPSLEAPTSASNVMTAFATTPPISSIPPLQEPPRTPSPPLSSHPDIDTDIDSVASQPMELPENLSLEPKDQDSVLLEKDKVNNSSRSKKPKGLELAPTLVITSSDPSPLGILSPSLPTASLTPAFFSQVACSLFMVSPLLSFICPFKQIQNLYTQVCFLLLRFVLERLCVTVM
Outline: as §1

[17] = biological target: ETV1 (Homo sapiens, UniProt P50549 1-477); details: protein: recombinant; tags: N-terminal GST; dsDNA, one strand shown
Sequence of ETV1 (P50549 whole entry): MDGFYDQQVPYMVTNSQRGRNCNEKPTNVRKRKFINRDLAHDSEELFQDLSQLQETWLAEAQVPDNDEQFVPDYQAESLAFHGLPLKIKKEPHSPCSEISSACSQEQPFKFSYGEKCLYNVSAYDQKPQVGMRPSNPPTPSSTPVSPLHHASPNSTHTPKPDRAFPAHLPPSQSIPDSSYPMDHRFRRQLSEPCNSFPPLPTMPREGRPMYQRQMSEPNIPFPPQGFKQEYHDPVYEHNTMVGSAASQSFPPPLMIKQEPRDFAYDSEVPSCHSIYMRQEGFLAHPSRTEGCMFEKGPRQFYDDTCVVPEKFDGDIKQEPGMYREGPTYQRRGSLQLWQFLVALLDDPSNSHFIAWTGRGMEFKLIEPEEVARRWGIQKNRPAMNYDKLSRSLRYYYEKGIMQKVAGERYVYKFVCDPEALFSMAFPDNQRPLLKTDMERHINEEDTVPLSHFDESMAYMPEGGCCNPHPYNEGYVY
Outline: as §1

Row | Sequence | binding signal [1] | binding signal [2] | binding signal [3] | binding signal [4] | binding signal [5] | binding signal [6] | binding signal [7] | binding signal [8] | binding signal [9] | binding signal [10] | binding signal [11] | binding signal [12] | binding signal [13] | binding signal [14] | binding signal [15] | binding signal [16] | binding signal [17]
1 | TTGGAA | 1.01 fold enrichment (6-mer frequency, TF over GST control) | 1.03 fold enrichment (6-mer frequency, TF over GST control) | 1.04 fold enrichment (6-mer frequency, TF over GST control) | 1.32 fold enrichment (6-mer frequency, TF over GST control) | 1.02 fold enrichment (6-mer frequency, TF over GST control) | 1.06 fold enrichment (6-mer frequency, TF over GST control) | 1.07 fold enrichment (6-mer frequency, TF over GST control) | 1 fold enrichment (6-mer frequency, TF over GST control) | 1.03 fold enrichment (6-mer frequency, TF over GST control) |  |  |  |  |  |  |  | 
2 | AGAAAC | 1.04 fold enrichment (6-mer frequency, TF over GST control) |  |  | 1.78 fold enrichment (6-mer frequency, TF over GST control) |  | 1.02 fold enrichment (6-mer frequency, TF over GST control) |  | 1.16 fold enrichment (6-mer frequency, TF over GST control) | 1.03 fold enrichment (6-mer frequency, TF over GST control) | 1.02 fold enrichment (6-mer frequency, TF over GST control) | 1.01 fold enrichment (6-mer frequency, TF over GST control) | 1.05 fold enrichment (6-mer frequency, TF over GST control) | 1.01 fold enrichment (6-mer frequency, TF over GST control) |  |  |  | 
3 | ACTTGA | 1.1 fold enrichment (6-mer frequency, TF over GST control) | 1 fold enrichment (6-mer frequency, TF over GST control) |  |  | 1.13 fold enrichment (6-mer frequency, TF over GST control) | 1.04 fold enrichment (6-mer frequency, TF over GST control) |  | 1.08 fold enrichment (6-mer frequency, TF over GST control) |  | 1.1 fold enrichment (6-mer frequency, TF over GST control) | 1.07 fold enrichment (6-mer frequency, TF over GST control) | 1.01 fold enrichment (6-mer frequency, TF over GST control) | 1.07 fold enrichment (6-mer frequency, TF over GST control) | 1.02 fold enrichment (6-mer frequency, TF over GST control) | 1 fold enrichment (6-mer frequency, TF over GST control) | 1.14 fold enrichment (6-mer frequency, TF over GST control) | 1.07 fold enrichment (6-mer frequency, TF over GST control)
